Mdm2-MdmX inh – inhibitors of human Mdm2/MdmX interaction. 330,000 compounds, 3% hits. O15151+Q00987. inhibition, % at 8 µM. SaOS-2 split-luciferase Mdm2/MdmX complementation, luminescence;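 active means inhibition of at least 50% at 8 µM in the primary screen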
Target sequence (O15151 whole entry, looked up): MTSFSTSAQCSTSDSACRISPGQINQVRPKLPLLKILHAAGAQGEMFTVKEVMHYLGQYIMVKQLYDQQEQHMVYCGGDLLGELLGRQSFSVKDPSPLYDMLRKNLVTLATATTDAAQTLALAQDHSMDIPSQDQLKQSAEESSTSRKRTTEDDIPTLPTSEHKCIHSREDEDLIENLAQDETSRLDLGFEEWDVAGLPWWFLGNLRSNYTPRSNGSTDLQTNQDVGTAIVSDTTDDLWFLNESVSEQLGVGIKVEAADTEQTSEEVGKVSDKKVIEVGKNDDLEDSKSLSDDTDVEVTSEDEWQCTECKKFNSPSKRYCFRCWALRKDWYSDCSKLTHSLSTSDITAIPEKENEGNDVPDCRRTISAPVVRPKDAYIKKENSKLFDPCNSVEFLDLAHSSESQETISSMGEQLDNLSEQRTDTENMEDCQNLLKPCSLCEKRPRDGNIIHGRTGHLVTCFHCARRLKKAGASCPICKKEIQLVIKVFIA
Target sequence (Q00987 whole entry, looked up): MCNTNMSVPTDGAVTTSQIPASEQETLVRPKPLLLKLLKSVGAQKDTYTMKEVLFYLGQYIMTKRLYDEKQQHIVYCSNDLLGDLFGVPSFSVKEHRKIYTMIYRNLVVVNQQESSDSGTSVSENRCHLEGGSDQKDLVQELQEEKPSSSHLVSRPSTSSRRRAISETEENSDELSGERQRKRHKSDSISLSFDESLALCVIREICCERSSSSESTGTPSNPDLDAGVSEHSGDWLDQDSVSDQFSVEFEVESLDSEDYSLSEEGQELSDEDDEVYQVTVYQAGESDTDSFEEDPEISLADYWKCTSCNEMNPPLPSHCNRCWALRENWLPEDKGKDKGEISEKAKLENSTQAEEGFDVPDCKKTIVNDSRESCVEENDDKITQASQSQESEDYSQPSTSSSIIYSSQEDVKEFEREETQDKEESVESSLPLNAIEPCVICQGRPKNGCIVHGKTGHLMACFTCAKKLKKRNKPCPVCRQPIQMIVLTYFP
KLF5 inhibitor – inhibitors of KLF5 expression; DLD-1 KLF5 promoter-luciferase reporter, luminescence; 290,000 compounds, 0.23% hits; inhibition, % at 5 µM;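 active means inhibition above a per-plate limit of that plate's mean compound inhibition plus 3 SD, cut at about 60% in these data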;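 further: 0% = DMSO wells and 100% = LY294002 at 200 µM; higher means less KLF5 promoter-driven luciferase light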
Gli-Sufu antag – blocks Gli-Sufu signaling in a luciferase reporter; Sufu-KO-LIGHT fibroblasts, Gli luciferase reporter luminescence; inhibition, % at 5 µM; 340,000 compounds, 0.74% hits; AID 588413;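 active means inhibition above about 55%, limit read from the data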;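 further: 0% = DMSO-treated cells and 100% = wells with medium but no cells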
aSyn UTR inh – MLPCN primary screen, SNCA 5' untranslated region; alpha-synuclein 5'UTR reporter, inhibitor activity; inhibition, % (tested at 7.5 µM); AID 1813; 300,000 compounds, 0.82% hits; in the data active means inhibition above about 60%;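 further: H4 neuroglioblastoma cells stably carrying SNCA 5'UTR luciferase fusion; 0% = DMSO wells and 100% = positive control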
697 NFkB inh – lowers PMA/ionomycin-induced NF-kB signal in 697 B cells. inhibition, % at 4 µM. 330,000 compounds, 0.33% hits. 697 B-cell NF-kB luciferase reporter, 16 h; in the data active means inhibition above about 35%
Jurkat NFkB inh – inhibitors of the PMA/ionomycin-induced NF-kB reporter in Jurkat cells; inhibition, % at 4 µM; PMA/ionomycin-induced NF-kB luciferase reporter, luminescence; 330,000 compounds, 0.53% hits; in the data active means inhibition above about 50%
Gli antag conf – Gli-SUFU antagonism confirmation, single concentration; shares compounds with Gli-Sufu antag; Sufu-KO-LIGHT cells, Gli luciferase reporter, luminescence; inhibition, % at 5 µM; 2,500 compounds, 40% hits; AID 602428;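 active means mean inhibition at 5 µM reaching about 45%, limit read from the data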;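 further: plate controls were DMSO-treated cells for no effect and wells lacking cells for full effect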
Gli cytotox – counter-screen for Gli-SUFU antagonists: cytotoxicity; shares compounds with Gli-Sufu antag; Sufu-KO-LIGHT cells cytotoxicity, ATP luminescence; cytotoxicity, % at 5 µM; 2,500 compounds, 32% hits; AID 651994;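 active means mean cytotoxicity at 5 µM above about 25%, limit read from the data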;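 further: cells exposed to compound overnight for roughly 16 to 18 hours; plate controls were DMSO wells with cells for no effect and medium without cells for full effect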
Wnt3a cs – Wnt3a reporter inhibition counter-screen | shares compounds with Gli-Sufu antag | Wnt-LIGHT cells, Wnt3a-driven luciferase reporter, luminescence | inhibition, % at 6.25 µM | 2,500 compounds, 20% hits | AID 651995;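 active means mean inhibition above about 25%, limit read from the data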
Starred values were filed as active, the others as inactive; · = no result given. Only some compounds are listed: those with a hit (about 4.1% of all), similar ones and a draw of the others.

SMILES	Mdm2-MdmX inh	KLF5 inhibitor	Gli-Sufu antag	aSyn UTR inh	697 NFkB inh	Jurkat NFkB inh	Gli antag conf	Gli cytotox	Wnt3a cs
COc1cc(F)c(S(=O)(=O)N2CCOc3ccccc32)cc1OC	13	3	17	13	-14	8	·	·	·
Nc1nnc(CCS(=O)(=O)c2cc(Cl)ccc2Cl)s1	5	17	6	8	20	0	·	·	·
Cc1ccc(C)c(S(=O)(=O)N2CCCOC2CNC(=O)C(=O)NCc2ccccn2)c1 (centres undefined)	14	-41	-4	-3	9	5	·	·	·
COc1ccc(-c2cnnc(N/N=C/c3ccc(OC)c(OC)c3)n2)cc1	-1	-14	52	5	-25	-6	4	23	-30
Cc1c(NC(=S)NC(NC(=O)C(C)(C)C)C(Cl)(Cl)Cl)c(=O)n(-c2ccccc2)n1C (centres undefined)	-22	4	51	11	2	-9	25	1	6
COC(=O)C1=C(Nc2ccc(C)cc2)C=C(C)C(C(=O)OC)C1c1ccc(OC)cc1 (centres undefined)	44	-38	7	57	0	20	·	·	·
Cn1c(SCC(=O)N2CCCC2)nc2ccccc21	10	-15	-4	-13	-5	0	·	·	·
OCC1OC(n2ccc3c(NO)ncnc32)C(O)C1O (centres undefined)	·	·	75*	·	·	·	60*	54*	69*
CCn1ccc(C(=O)Nc2c(C)nn(Cc3c(F)c(F)c(F)c(F)c3F)c2C)n1	-15	-31	-1	8	13	14	·	·	·
Cc1ccc(C(C(=O)NCc2ccccc2)N(C(=O)c2ccccn2)c2ccccc2)o1 (centres undefined)	-13	-21	-12	-21	-4	10	·	·	·
O=[N+]([O-])c1ccc(N/N=C/c2sc(N3CCOCC3)nc2-c2ccccc2)c(S(=O)(=O)Nc2ccc(Cl)cc2)c1	·	-26	90*	76*	·	·	90*	3	72*
O=C(CN(C(=O)CCC(=O)Nc1nccs1)c1cccc(C(F)(F)F)c1)NCC1CCCO1 (centres undefined)	-11	-12	56*	11	5	-3	17	26*	-26
COc1ccc(-n2c(-c3ccccc3)c[n+]3c2CCC3)cc1	33	-25	72*	-10	18	48	80*	38*	23
CC1(C)Cc2c(cnn2-c2ccc(F)cc2)C(NC(=O)CCN2CCCCC2=O)C1 (centres undefined)	19	-23	-1	-21	6	-5	·	·	·
COc1ccc2nc(NC(=O)c3ccccc3C(=O)O)sc2c1	15	-19	29	5	8	2	·	·	·
CCC(C)[C@H](NC(=O)N1CC(=O)Nc2ccccc21)C(=O)Nc1nccs1 (some centres undefined)	0	-2	60*	-44	-2	-1	13	26*	-9
O=C(CCNC(=O)c1ccco1)NC(Cc1c[nH]c2ccccc12)C(=O)O (centres undefined)	10	·	-2	·	9	-2	·	·	·
FC(F)Sc1ccc(-n2cc(-c3ccc(Cl)cc3)[n+]3c2CCC3)cc1	40	6	22	10	-26	5	·	·	·
Cc1ccc(C)c(-c2nnc(NC(=O)c3ccco3)o2)c1	17	·	0	0	10	1	·	·	·
CN1CCN(CC(O)Cn2c3ccccc3c3ccccc32)CC1 (centres undefined)	29	14	7	-13	10	1	·	·	·
Cc1[nH]c(C)c(S(=O)(=O)Nc2ccccc2Cl)c1C(=O)N1CCCC1	15	16	58*	-6	7	-3	20	-1	5
CCOc1cc(CN2CCN(CCc3ccccc3)C(CCO)C2)ccc1OC (centres undefined)	8	-23	61*	7	6	15	14	5	-19
Cc1ccc(-c2cn(-c3ccc(OC(F)F)cc3)c3[n+]2CCCCC3)cc1	21	-7	83*	-6	-43	18	86*	41*	17
COc1ccccc1CN(Cc1nc2ccccc2c(=O)[nH]1)S(=O)(=O)c1ccc(C)cc1	9	-8	53	17	-2	-7	40	7	-2
CC(=O)c1c(C)[nH]c(C(=O)Nc2nc(-c3ccc(Cl)cc3)cs2)c1C	31	-20	31	8	-5	3	·	·	·
SMILES	Mdm2-MdmX inh	KLF5 inhibitor	Gli-Sufu antag	aSyn UTR inh	697 NFkB inh	Jurkat NFkB inh	Gli antag conf	Gli cytotox	Wnt3a cs
c1ccc(C[n+]2cccc(-c3ccccc3)c2)cc1	21	-6	57*	-28	-7	26	57*	15	10
Cc1cc(-c2nnc(SCC(=O)Nc3ccc(Br)cc3F)n2N)n[nH]1	7	-6	-8	-17	9	4	·	·	·
COc1ccc2cc(C(=O)/C=C/c3cc(OC)c(O)c(OC)c3)ccc2c1	0	2	4	-71	-22	-2	·	·	·
CSc1nc(-c2ccc(F)cc2)cc(=O)[nH]1	-6	-26	-6	18	4	-6	·	·	·
CC(C)N1C/C(=C/c2cccnc2)C(=O)/C(=C/c2cccnc2)C1	·	0	20	·	·	·	·	·	·
Cc1cc(C)c2c(N)c(C(=O)c3ccccc3)sc2n1	8	-5	-1	41	1	-8	·	·	·
CC(C)C[C@H](NC(=O)c1[nH]cnc1C(=O)N[C@H](C)c1ccccc1)C(=O)OC(C)(C)C	47	-34	33	28	8	27	·	·	·
CCCCn1c(N)c(N(CCOC)C(=O)c2ccc(COc3ccccc3)o2)c(=O)[nH]c1=O	21	·	3	4	9	2	·	·	·
CS(=O)(=O)c1ccc2nc(NC(=O)c3ccccc3Cl)sc2c1	5	-77	4	-109	-10	-4	·	·	·
COc1ccc(OCc2cc(-c3ccc(Cl)cc3)no2)cc1	-18	3	-8	-32	-1	-8	·	·	·
COC(=O)c1ccc(OCC(O)CN2CCc3cc(OC)c(OC)cc3C2c2ccccc2)cc1 (centres undefined)	31	-12	58*	24	2	18	27	19	-59
COc1ccccc1N1CCN(CC(O)c2c(C)[nH]c3ccccc23)CC1 (centres undefined)	15	-2	61*	9	16	-4	20	21	-29
O=S(=O)(c1ccc(Cl)cc1)N1CCN(c2ncnc3sccc23)CC1	12	·	50	·	-30	12	46*	21	35*
CSCCOC(=O)C1=C(C)NC(=O)NC1c1ccc2c(c1)OCO2 (centres undefined)	8	-8	33	9	-12	-7	·	·	·
O=C(CSc1nncn1-c1ccccc1)Nc1cc(F)ccc1F	1	-12	5	-2	-6	7	·	·	·

Compound activity: PubChem BioAssay, several laboratories
